Only some compounds are listed: those with a hit (about 2.8% of all), similar ones and a draw of the others.
TROY signal inh: TROY signaling inhibition; Q293 LMP1-TROYcd NF-kB luciferase reporter, 4 h; inhibition, % at 10 µM; hit rate 0.98% among 360,000;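 active = compounds whose plate-normalised and pattern-corrected inhibition of the luciferase reporter signal at the single screening dose is 50% or more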
LGR2 inh: Drosophila LGR2 receptor signaling inhibition | hit rate 0.35% among 380,000 | inhibition, % at 9.99 µM | AID 720647 | HEK293 LGR2, CRE-luciferase, bursicon-stimulated, 4 h;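 active = drop in luminescence signal, shown as inhibition above about 50% in the replicate tests, limit read from the data, passing the limit was not always enough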;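 note: agonist challenge used bursicon conditioned medium at about half maximal strength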
PAX8 inh HTS: PAX8 transcriptional activity inhibition; inhibition, % at 12.6 µM; RMG-I TPO-luciferase reporter, SteadyGlo, 24 h; hit rate 1.2% among 360,000;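 active = mean replicate inhibition at least 60% with every replicate also reaching 60%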;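 note: luciferase light reporting Pax8 driven TPO promoter activity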
TWEAK-Fn14 inh: TWEAK-Fn14 signaling inhibition. AID 1159606. hit rate 2% among 360,000. inhibition, % at 10 µM. TWEAK-stimulated Fn14 reporter cells, luciferase luminescence, 8 h; in the data active = inhibition above about 50%
EWS-Fli inh: blocks EWS/Fli oncoprotein-driven transcription; A673 NR0B1-luciferase reporter, viability-normalised; inhibition, % at 12.6 µM; hit rate 0.67% among 350,000; AID 651661;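 active = mean inhibition of at least 50% after viability correction, with every replicate also passing that limit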;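 note: firefly luciferase signal divided by Alamar Blue viability fluorescence both relative to DMSO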
A number is an active result; . = inactive; / = no result given.

SMILES	TROY signal inh	LGR2 inh	PAX8 inh HTS	TWEAK-Fn14 inh	EWS-Fli inh
O=C(NC[C@H]1CC[C@H]2[C@H](CN2Cc2cccnc2)O1)C1CC1	/	/	.	/	.
CC(=O)OC(C)(C)/C=C/C(=O)C(C)(O)C1C(O)CC2(C)C3CC=C4C(CC(O)C(=O)C4(C)C)C3(C)C(=O)CC12C (centres undefined)	61	89	108	63	.
O=c1[nH]c(=S)[nH]c(O)c1N=Nc1ccc(SC(F)F)cc1	.	.	.	58	.
COC(=O)[C@@H]1[C@@H](CO)[C@@H]2Cn3c(ccc(-c4ccccc4)c3=O)[C@H]1N2CC1CCCCC1	/	.	.	/	.
CCOC(=O)c1c(N)n(Cc2ccco2)c2nc3ccccc3nc12	.	/	.	.	/
CCOC(=O)[C@]12Cc3cc(C)ccc3[C@H]1N(CCC(=O)OC)C(=O)c1cc(OC)ccc12	.	.	.	.	.
O=C(C1CCCN(c2nnc(-n3cccc3)s2)C1)N1CCC2(CC1)OCCO2 (centres undefined)	/	/	/	74	/
O=C(Cc1cccnc1)N1CCCCN2[C@H](C1)[C@@H](c1ccc(/C=C/c3ccccc3)cc1)[C@@H]2CO	/	.	.	/	.
Cc1ccc2nc(N3CCC(C(=O)N4CCC5(CC4)OCCO5)CC3)sc2c1	.	/	/	.	/
CCC(=O)N1[C@@H]2c3ccc(-c4cccc(F)c4)c(=O)n3C[C@H]1[C@H](CO)[C@H]2C(=O)OC	/	.	.	/	.
Cc1[nH]nc2ccc(-c3cncc(OC[C@@H](N)Cc4c[nH]c5ccccc45)c3)cc12	77	/	/	98	/
c1ccc(CN2COC3CCCCCC32)cc1 (centres undefined)	55	/	/	.	/
Cc1ccc(O)c(C(=O)c2cc(C(=O)NCc3ccccc3)c(=O)n(Cc3ccccc3)c2)c1	.	.	.	.	.
CC1=CC2OC3CC4OC(=O)C=CC=CC(=O)OCCC(C)C(O)C(=O)OCC2(CC1O)C4(C)C31CO1 (centres undefined)	84	/	/	96	/
O=C(Cc1ccccn1)N1CCCCN2[C@H](CO)[C@H](c3ccc(C#Cc4ccccc4)cc3)[C@@H]2C1	/	.	.	/	.
COC(=O)C1=C(c2cc3ccccc3o2)C[C@@H]2CC[C@H]1N2C(=O)N1CCCCC1	.	.	.	.	58
CCC(C)NC(=O)CCC(=O)OC1O[C@H]2OC3(C)CC[C@H]4[C@H](C)CCC(C1C)C24OO3 (some centres undefined)	.	.	.	.	.
COc1ccc(Cn2c(N)c(C(=O)NCc3ccco3)c3nc4ccccc4nc32)cc1	69	/	/	.	/
COc1ccc(Br)cc1CN1CCN(C(=O)Cc2ccccc2)CC1	/	/	/	82	/
CCOC(=O)[C@]12Cc3cc(C)ccc3[C@H]1N(C1CCCCC1)C(=O)c1cc(OC)ccc12	54	68	104	101	.
O=C(O)[C@@H]1[C@@H](CO)[C@@H]2Cn3c(ccc(-c4ccncc4)c3=O)[C@H]1N2S(=O)(=O)c1ccccc1F	/	.	/	/	.
O=C(Cc1ccccc1)N1CCCCN2[C@H](C1)[C@H](c1ccc(C#Cc3ccccc3)cc1)[C@@H]2CO	/	.	.	/	/
O=C(Cc1cccnc1)N1CCCCN2[C@H](CO)[C@@H](c3ccc(C#CC4CC4)cc3)[C@@H]2C1	/	/	.	/	.
O=C(O)[C@@H]1[C@@H](CO)[C@@H]2Cn3c(ccc(-c4cccnc4)c3=O)[C@H]1N2S(=O)(=O)c1ccccc1F	/	.	.	/	.
Nc1nnc(P(c2ccccc2)c2ccccc2)s1	.	.	.	.	.
SMILES	TROY signal inh	LGR2 inh	PAX8 inh HTS	TWEAK-Fn14 inh	EWS-Fli inh
C/C=C/c1ccc(C2[C@H]3CNC[C@@H]2N3CC2CCCCC2)cc1 (some centres undefined)	/	.	.	/	76
O=C(Cc1ccncc1)N1CCCCN2[C@H](C1)[C@H](c1ccc(C#Cc3ccccc3F)cc1)[C@@H]2CO	/	.	77	/	.
COc1cccc(CNC2CN3CCC2CC3)c1OC (centres undefined)	.	/	/	68	/
CCOc1cccc(CNC2CN3CCC2CC3)c1 (centres undefined)	.	.	/	.	.
C/C=C(\C)C(=O)N[C@@H](c1ccccc1)[C@@H](O)C(=O)O[C@H]1C[C@@]2(O)[C@@H](OC(=O)c3ccccc3)C3[C@](C)(C(=O)[C@H](O)C(=C1C)C2(C)C)[C@@H](O)C[C@H]1OC[C@@]31OC(C)=O (some centres undefined)	.	.	/	.	57
Nc1c(C(=O)NCc2ccco2)c2nc3ccccc3nc2n1CCN1CCOCC1	.	/	/	.	/
CC(=O)OC(C)(C)/C=C/C(=O)C(C)(O)C1[C@H](O)C[C@@]2(C)C3CC=C4C(CC[C@@H](O)C4(C)C)[C@]3(CO)C(=O)C[C@]12C (some centres undefined)	61	73	112	.	.
O=c1[nH]c(=O)n(Cc2ccccc2Cl)c(O)c1/C=C1/C=CC=N1	.	.	.	.	60
COc1ccc(CN2CCN(C(=O)Cc3ccccc3)CC2)c(OC)c1	.	.	.	.	/
CC(=O)c1c(C)n(C2CCCCC2)c2ccc(O)cc12	53	.	.	86	.
O=C(O)[C@H]1[C@H](CO)[C@H]2Cn3c(ccc(-c4ccncc4)c3=O)[C@@H]1N2C(=O)C1CCCC1	/	.	/	/	.
O=C(c1cc(C(=O)NCc2ccccc2)c(=O)n(Cc2ccccc2)c1)c1cc(Br)ccc1O	.	.	.	51	/
C/C=C(\C)C(=O)N[C@@H](c1ccccc1)[C@@H](O)C(=O)O[C@H]1C[C@@]2(O)[C@@H](OC(=O)c3ccccc3)C3[C@](C)(C(=O)[C@H](OC(C)=O)C(=C1C)C2(C)C)[C@@H](O)C[C@H]1OC[C@@]31OC(C)=O (some centres undefined)	.	/	/	.	58
COC(=O)C12OCC34C(CC5C(C)=C(O)C(=O)CC5(C)C3C(O)C1O)OC(=O)C(OC(=O)/C=C(\C)C(C)C)C24 (centres undefined)	85	101	96	95	.
CCOC(=O)[C@]12Cc3cc(OC)ccc3[C@H]1N(C1CCCCC1)C(=O)c1cc(OC)ccc12	55	51	.	.	.
COc1cccc(OC)c1C1=NCC(=O)Nc2c1oc1ccc(Br)cc21	.	.	76	.	.
COC(=O)[C@@H]1[C@@H](CO)[C@@H]2Cn3c(ccc(C4=CCCC4)c3=O)[C@H]1N2S(=O)(=O)c1cn(C)cn1	/	.	.	/	.
C=C1C(=O)O[C@@H]2C[C@@H](C)[C@@H]3C=CC(=O)[C@@]3(C)[C@@H](O)[C@H]12	.	102	112	104	58
O=[N+]([O-])c1ccccc1CCl	.	.	/	.	.
Nc1c(C(=O)NCc2ccco2)c2nc3ccccc3nc2n1Cc1ccc(F)cc1	62	.	/	.	/
COc1cc2c(cc1C=O)OCO2	.	.	.	.	.
CC1=CC2/C=C(\C)CCC(O)C(O)/C=C/C(=O)C23C(=O)NC(CC(C)C)C3C1C (centres undefined)	61	/	/	93	/
CC(=O)OC[C@]12CCC(C)=C[C@H]1O[C@@H]1[C@H](O)[C@@H](OC(C)=O)[C@@]2(C)[C@]12CO2	84	104	/	98	56
CCn1c(O)c(N=Nc2cccc(S(=O)(=O)N3CCOCC3)c2)c(=O)n(CC)c1=S	.	.	.	.	.
COC(=O)[C@H]1[C@H](CO)[C@H]2Cn3c(ccc(-c4ccccc4)c3=O)[C@@H]1N2CC1CCOCC1	/	.	.	/	.
